Growth inhibition data for 20 compounds are collected here from PubChem BioAssay (NCI).

The nature of assay [1]: NCI Yeast Anticancer Drug Screen. Data for the rad50 strain (AID 155).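 Further: 0% = growth of vehicle-only cultures of the same strain.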 Conditions: S. cerevisiae rad50 strain growth inhibition; at 50.0 µM; stronger effect = higher value. The procedure, abridged: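 Readout: growth inhibition relative to vehicle-treated cultures. Compound exposure was carried out in a genetically defined yeast strain deficient in DNA damage repair.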
Assay [2] in a line: NCI Yeast Anticancer Drug Screen. Data for the mec2-1 strain (AID 157). Conditions: S. cerevisiae mec2-1 strain, at 50.0 µM, stronger effect = higher value. Summed up: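 Cells of the genetically defined mec2-1 yeast strain are incubated with test compound. Inhibition of growth is calculated against vehicle-treated controls.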
The nature of assay [3]: NCI Yeast Anticancer Drug Screen. Data for the sgs1 mgt1 strain (AID 161).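 Further: 0% = growth of cultures given vehicle only.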 Conditions: S. cerevisiae sgs1 mgt1 strain, at 50.0 µM, stronger effect = higher value. The procedure, abridged: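 Read-out: growth inhibition vs vehicle controls. Cells: mutant yeast strain deficient in DNA damage repair.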
Assay [4] is described as follows: NCI Yeast Anticancer Drug Screen. Data for the cln2 rad14 strain (AID 165).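 Further: 0% = growth equal to vehicle treated cultures.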 Particulars: S. cerevisiae cln2 rad14 strain, at 50.0 µM, stronger effect = higher value. Summed up: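 The screen exposed genetically defined yeast (cln2 rad14) to test compounds and scored growth inhibition relative to vehicle-treated controls.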
A short description of assay [5]: NCI Yeast Anticancer Drug Screen. Data for the bub3 strain (AID 167). Conditions: S. cerevisiae bub3 mutant strain, at 50.0 µM, stronger effect = higher value. Summed up:
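Readout: yeast growth inhibition, expressed relative to vehicle-only wells. The test organism is a mutant strain from a panel with lesions in DNA repair or checkpoint genes.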

Assay [6] in a line: NCI Yeast Anticancer Drug Screen. Data for the mlh1 rad18 strain (AID 175). Particulars: S. cerevisiae mlh1 rad18 strain growth inhibition; at 50.0 µM; stronger effect = higher value. The procedure, abridged: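 Compound-treated yeast growth, normalised to vehicle controls. Strain bears defined DNA repair mutations.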

Molecules are shown by their SMILES. The panel holds about 79,000 compounds, 15% with a hit somewhere; the sample as a whole holds those more often. A number with no mark means an inactive call. The source made the active and inactive calls. No stated cut-off is given here; in the data, active means growth inhibition above about 70%; inactive means the rest.

Regarding `CCN(C(=O)NC(C)(C)C)c1cccc(C)c1`, the growth inhibition in assay [1] is 3.15%; in assay [2], -1.9%; in assay [3], 0.35%; in assay [4], -19.6%; in assay [5] it was -0.3%; in assay [6] it was 5.8%.

As to `NC(=O)c1c[nH]c(=O)cc1O`, the growth inhibition was -5.35% in assay [1]; -13.6% in assay [2]; 50.2% in assay [3]; 18.8% in assay [4]; 7.3% in assay [5]; 0% in assay [6].

`COc1ccc(C(C)=O)c(C)c1OC`: the growth inhibition is 22.6% in assay [1]; 3.65% in assay [2]; 19.6% in assay [3]; 10.4% in assay [4]; -22.2% in assay [5]; 15.2% in assay [6].

Regarding `O=C1OCc2c[n+]([O-])ccc21`, the growth inhibition is -17.4% in assay [1]; -9.2% in assay [2]; -6.85% in assay [3]; -30.2% in assay [4]; 0.65% in assay [5]; 4.35% in assay [6].

Regarding `CN(C)CSC(=S)NCCNC(=S)SCN(C)C`, the growth inhibition was 1.6% in assay [1]; -19.6% in assay [2]; 24.8% in assay [3]; 5.95% in assay [4]; 4% in assay [5]; -4.1% in assay [6].

In the case of `CCN(CC)COC(=O)C(C)(C)C`, the growth inhibition in assay [1] is -13.1%; in assay [2] it was 10.6%; in assay [3], -12.9%; in assay [4], -35%; in assay [5], -9.25%; in assay [6], -4.2%.

As to `COc1ccc(N2C(=O)C3c4[nH]c5ccccc5c4C4CCCCCCC4C3C2=O)cc1` (stereo not given), the growth inhibition in assay [1] is 50.1%; in assay [2], 25.9%; in assay [3], 22.6%; in assay [4] it was -8.9%; in assay [5], 11.9%; in assay [6] it was 28.6%.

Take `COc1cc(/C=C(/C#N)C(N)=O)cc(OC)c1OC`: the growth inhibition in assay [1] is 15.6%; in assay [2], 10.6%; in assay [3], 18.9%; in assay [4], 12.3%; in assay [5], 11.1%; in assay [6], 14.8%.

For the compound `O=[N+]([O-])C1C2C=CC(C2)[C@H]1c1ccco1` (stereo not given in full), the growth inhibition in assay [1] was -7.85%; in assay [2], -15.2%; in assay [3], -24.7%; in assay [4], 20.2%; in assay [5] it was -14.8%; in assay [6], -4.95%.

Consider `CCOC(=O)c1[nH]c2cccc3c2c1CC[C@H](NC(=O)C(F)(F)F)C3=O`, for which the growth inhibition is -5.1% in assay [1]; 9.3% in assay [2]; 10.8% in assay [3]; 18.2% in assay [4]; 0.95% in assay [5]; 8.3% in assay [6].

For `C/C=C/C1N(C)CCCN1C`, the growth inhibition is -2% in assay [1]; -7.55% in assay [2]; -7.25% in assay [3]; 18% in assay [4]; -25.9% in assay [5]; 8.55% in assay [6].

For the compound `O=[P+](O)c1cc2c3ccccc3ccc2c2ccccc12`, the growth inhibition was -34.9% in assay [1]; 11.8% in assay [2]; 32% in assay [3]; -12.3% in assay [4]; 33% in assay [5]; -0.55% in assay [6].

For the compound `C[n+]1cccc(C(=O)c2ccccc2)c1`, the growth inhibition was 6.4% in assay [1]; -4.8% in assay [2]; 0.65% in assay [3]; 12.1% in assay [4]; -0.55% in assay [5]; 6.5% in assay [6].

As to `NC(CCC(N)C(=O)c1ccccc1)C(=O)c1ccccc1` (stereo not given), the growth inhibition in assay [1] is -12.2%; in assay [2] it was -7.75%; in assay [3] it was 4.35%; in assay [4] it was 6.8%; in assay [5], -8.8%; in assay [6], 11.7%.

On to `CC(O)CCC(C)(C)[N+](=O)[O-]` (stereo not given), for which the growth inhibition is 3.15% in assay [1]; -6.85% in assay [2]; 0.1% in assay [3]; 10.8% in assay [4]; 0.25% in assay [5]; -0.9% in assay [6].

Consider `N#CCCN(CCC#N)c1ccc(C=Nc2ccc(F)cc2)cc1`, for which the growth inhibition in assay [1] was 20%; in assay [2], 9.65%; in assay [3], 11.9%; in assay [4], 15.8%; in assay [5] it was 18.5%; in assay [6], 45.2%.

Turning to `O=C1Nc2ccccc2C2=C3CCCCC3=NNC12` (stereo not given), the growth inhibition in assay [1] is 97.7% (active); in assay [2] it was 93.8% (active); in assay [3], 97.7% (active); in assay [4], 68.2%; in assay [5], 97.5% (active); in assay [6], 86% (active).

Take `NC(=O)NNC(=O)c1nc[nH]c1[N+](=O)[O-]`: the growth inhibition is -24.2% in assay [1]; -3.3% in assay [2]; 11.6% in assay [3]; -15.9% in assay [4]; -18.2% in assay [5]; -13.3% in assay [6].

`CCC[C@H](C)[C@H]1NC(=O)[C@@H](NC(=O)[C@@H](CC(C)C)N(C)C(=O)C2CCCN2C(=O)[C@H](C)O)[C@@H](C)OC(=O)[C@H](CC(C)C)N(C)C(=O)[C@@H]2CCCN2C(=O)[C@H](CC(C)C)NC(=O)[C@@H](C)C(=O)[C@H](C(C)C)OC(=O)C[C@@H]1O` (stereo not given in full): the growth inhibition is 21.2% in assay [1]; 9.35% in assay [2]; -5.9% in assay [3]; 26.3% in assay [4]; -20.9% in assay [5]; -54% in assay [6].

For `O=[N+]([O-])c1cccc(NC(c2ccccc2)S(=O)(=O)O)c1` (stereo not given), the growth inhibition in assay [1] was -5.15%; in assay [2], -18.6%; in assay [3] it was 9.65%; in assay [4] it was 18.9%; in assay [5], 8.75%; in assay [6], 5.15%.
